Results on 38 compounds are retold here after PubChem BioAssay (Tox21).

Inconclusive results are not listed. Entries that show only a call come without a potency. Values without a mark were called inactive. Active and inactive are the calls of the source. Unless noted, calls come from the whole dose curve; as a rule, active = well fitted curve in the direction sought with a large enough effect in the repeat runs; inconclusive = weak or mixed curves; inactive = no such curve, though single readings can be large; an effect the other way counts as inactive or inconclusive.

The target in the first experiment is Estrogen receptor (Homo sapiens) (UniProt P03372). The experiment is described as follows: qHTS assay to identify small molecule agonists of the estrogen receptor alpha (ER-alpha) signaling pathway using the BG1 cell line (AID 743079). Note: nearly all actives have a fitted effect of over 20% in size. Note: potency is the fitted concentration of half-maximal effect. The settings on record: BG1Luc4E2 cells, ERE-luciferase agonist, 22 h; series mostly up to 70.3 µM. In general terms: Quantitative high-throughput screening tests each substance at several concentrations.
Chain of Estrogen receptor (Homo sapiens) (P03372 whole entry, looked up): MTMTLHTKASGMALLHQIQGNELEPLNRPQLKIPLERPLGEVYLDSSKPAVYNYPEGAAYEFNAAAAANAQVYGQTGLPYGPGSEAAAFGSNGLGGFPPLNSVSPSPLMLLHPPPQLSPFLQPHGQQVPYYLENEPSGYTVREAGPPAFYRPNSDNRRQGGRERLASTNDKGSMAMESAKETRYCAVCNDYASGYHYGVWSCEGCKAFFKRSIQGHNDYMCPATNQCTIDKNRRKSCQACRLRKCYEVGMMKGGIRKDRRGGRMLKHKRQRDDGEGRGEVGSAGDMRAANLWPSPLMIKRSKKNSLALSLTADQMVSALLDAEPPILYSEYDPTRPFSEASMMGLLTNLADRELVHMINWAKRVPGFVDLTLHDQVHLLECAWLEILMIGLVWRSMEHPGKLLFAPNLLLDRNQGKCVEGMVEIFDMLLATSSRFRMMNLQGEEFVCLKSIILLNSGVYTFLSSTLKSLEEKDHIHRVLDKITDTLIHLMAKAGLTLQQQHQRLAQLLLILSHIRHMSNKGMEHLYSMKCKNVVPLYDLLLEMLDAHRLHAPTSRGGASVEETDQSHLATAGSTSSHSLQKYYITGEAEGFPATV
On to `COC(=O)/C=C(\C)CCC=C(C)C`, for which the Potency result was “inactive”.
Regarding `CNC(C)=O`, the Potency result is “inactive”.
In the case of `CC(=O)c1ccc2ccc3ccccc3c2c1`, the Potency is 8.58 µM (active).
In the case of `CCN1CCN(C(=O)N[C@@H](C(=O)N[C@@H]2C(=O)N3[C@@H]2SC(C)(C)[C@H]3C(=O)O)c2ccccc2)C(=O)C1=O`, the Potency entry is “inactive”.
Same read-out and setting: then `Cc1ccc(O)c([N+](=O)[O-])c1`, with “inactive”; and `CC(C)(C)C(=O)CC(=O)C(C)(C)C`, with “inactive”.
On the same count and under the same terms, for `CC(=O)Nc1ccc(OCCOCCOc2ccc(NC(C)=O)cc2)cc1` the value was “inactive”; for `Cc1ccc(NC(N)=O)cc1`, “inactive”.
Still for that read-out and setting: for `NS(=O)(=O)c1cc2c(cc1C(F)(F)F)NCNS2(=O)=O` the value was “inactive”.
Turning to `Clc1cc(Cl)c(Cl)c(Cl)c1Cl`, the Potency entry is “inactive”.
Same read-out and setting: then `CC(CC(=O)Cl)CC(C)(C)C` (centres undefined), with “inactive”.
Consider `NNC(=O)CCCCC(=O)NN`, for which the Potency result is “inactive”.
`COCCCOc1cc(C[C@@H](C[C@H](N)[C@@H](O)C[C@H](C(=O)NCC(C)(C)C(N)=O)C(C)C)C(C)C)ccc1OC`: the Potency result is “inactive”.
On the same count and under the same terms, for `CCCCS` the value was “inactive”.
Take `C[Si](C)(C)O[Si](O)(O)O`: the Potency entry was “inactive”.
On to `C/C=C(\C)C=O`, for which the Potency result is “inactive”.
`O=C(O)Cc1c(Cl)ccc(Cl)c1Cl`: the Potency result is “inactive”.
Same read-out and setting: then `CCCCCCCCCCCBr`, with “inactive”; and `CCc1ccc(CC)cc1`, with “inactive”.
For `CCCCCCCCCCCCCCCCN(C)C`, the activation is -2.47% [at 8.47 µM].
For `CC(C)(O)c1ccc(C(C)(C)O)cc1`, the Potency result was “inactive”.
Still for that read-out and setting: then `O=C(OOC(=O)c1ccccc1)c1ccccc1`, with “inactive”; and `Cc1cc(C)c(C)c(C)c1`, with “inactive”; and `CCO[Si](CC(C)C)(OCC)OCC`, with “inactive”.
As for `CC(CN1CC(=O)NC(=O)C1)N1CC(=O)NC(=O)C1` (centres undefined), the Potency result was “inactive”.
The same measure, in the same setting: for `Cc1ccc(Br)cc1` the value was “inactive”.
On the same count and under the same terms, for `CC(=O)OC/C=C(/C)CCC=C(C)C` the value was “inactive”; for `CCCCCCCCCCCCCCBr`, “inactive”.
Consider `C[C@@H]1CC[C@@]2(OC1)O[C@H]1C[C@H]3[C@@H]4CC[C@H]5C[C@@H](O)CC[C@]5(C)[C@H]4CC(=O)[C@]3(C)[C@H]1[C@@H]2C`, for which the Potency result was “inactive”.
The same measure, in the same setting: then `C=COCCCCO`, with “inactive”; and `CN(C)c1ccncc1`, with “inactive”.
Still for that read-out and setting: then `Cc1cc(C)c(N)c(Cl)c1`, with “inactive”; and `Cc1ccc(N)nc1`, with “inactive”.

System in the next experiment: not listed separately
The experiment is described as follows: qHTS assay to identify small molecule antagonists of the estrogen receptor alpha (ER-alpha) signaling pathway using the BG1 cell line (AID 743080; calls by dose curve;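 note: BG1 cells stimulated with 17beta-estradiol alongside compound; nearly all actives have a fitted effect of over 25% in size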). The note with it: BG1Luc4E2 ERE-luciferase antagonist mode, luminescence; series mostly up to 70.3 µM. Summed up: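 BG1-Luc-4E2 cells (endogenous full-length ER-alpha, stable 4×ERE-luciferase) were starved 5 days in phenol-red-free medium with 10% charcoal-stripped FBS, plated 24 h, then given compound plus 17beta-estradiol for 21.5 h at 37 C; ONE-Glo luminescence read after 30 min.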
On to `CCN1CCN(C(=O)N[C@@H](C(=O)N[C@@H]2C(=O)N3[C@@H]2SC(C)(C)[C@H]3C(=O)O)c2ccccc2)C(=O)C1=O`, for which the Potency result is “inactive”.
Consider `NNC(=O)CCCCC(=O)NN`, for which the Potency entry is “inactive”.
Turning to `COCCCOc1cc(C[C@@H](C[C@H](N)[C@@H](O)C[C@H](C(=O)NCC(C)(C)C(N)=O)C(C)C)C(C)C)ccc1OC`, the Potency entry was “inactive”.
Same read-out and setting: for `CC(C)CC(O)Cc1ccccc1` (centres undefined) the value was “inactive”.

System in the next experiment: not listed separately
The experiment is described as follows: qHTS assay to identify small molecule antagonists of the estrogen receptor alpha (ER-alpha) signaling pathway using the BG1 cell line - cell viability counter screen (AID 743081).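 Note: compound given together with 17beta-estradiol as the ER stimulus; nearly all actives have a fitted effect of over 45% in size.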 The settings on record: BG1Luc4E2 viability, CellTiter-Fluor, 22 h; series mostly up to 70.3 µM.
For `COC(=O)/C=C(\C)CCC=C(C)C`, the compound was called inactive.
On the same count and under the same terms, for `CNC(C)=O` the value was “inactive”; for `CC(=O)c1ccc2ccc3ccccc3c2c1`, “inactive”.
Still for that read-out and setting: then `CCN1CCN(C(=O)N[C@@H](C(=O)N[C@@H]2C(=O)N3[C@@H]2SC(C)(C)[C@H]3C(=O)O)c2ccccc2)C(=O)C1=O`, with “inactive”; and `Cc1ccc(O)c([N+](=O)[O-])c1`, with “inactive”.
In the case of `CC(C)(C)C(=O)CC(=O)C(C)(C)C`, the outcome was inactive.
The same measure, in the same setting: for `CC(=O)Nc1ccc(OCCOCCOc2ccc(NC(C)=O)cc2)cc1` the value was “inactive”; for `Cc1ccc(NC(N)=O)cc1`, “inactive”; for `CC(C)(C)c1ccc(N)cc1`, “inactive”.
For the compound `NS(=O)(=O)c1cc2c(cc1C(F)(F)F)NCNS2(=O)=O`, the result was inactive.
Regarding `Clc1cc(Cl)c(Cl)c(Cl)c1Cl`, the result was inactive.
`CC(CC(=O)Cl)CC(C)(C)C` (centres undefined): the compound was classed as inactive.
Same read-out and setting: for `COCCCOc1cc(C[C@@H](C[C@H](N)[C@@H](O)C[C@H](C(=O)NCC(C)(C)C(N)=O)C(C)C)C(C)C)ccc1OC` the value was “inactive”; for `CCCCS`, “inactive”; for `C[Si](C)(C)O[Si](O)(O)O`, “inactive”.
The same measure, in the same setting: for `C/C=C(\C)C=O` the value was “inactive”; for `O=C(O)Cc1c(Cl)ccc(Cl)c1Cl`, “inactive”.
On to `CCCCCCCCCCCBr`, for which the result was inactive.
Same read-out and setting: then `CCc1ccc(CC)cc1`, with “inactive”.
Take `CCCCCCCCCCCCCCCCN(C)C`: the activity change, negative = cytotoxicity was -2.87% [at 8.47 µM].
With `CC(C)(O)c1ccc(C(C)(C)O)cc1`, the outcome was inactive.
Turning to `O=C(OOC(=O)c1ccccc1)c1ccccc1`, the result was inactive.
In the case of `Cc1cc(C)c(C)c(C)c1`, the compound was classed as inactive.
In the case of `CCO[Si](CC(C)C)(OCC)OCC`, the call was inactive.
In the case of `CC(CN1CC(=O)NC(=O)C1)N1CC(=O)NC(=O)C1` (centres undefined), the result was inactive.
Same read-out and setting: then `Cc1ccc(Br)cc1`, with “inactive”; and `CC(=O)OC/C=C(/C)CCC=C(C)C`, with “inactive”; and `CCCCCCCCCCCCCCBr`, with “inactive”.
With `NCC1CCC(C(=O)Oc2ccc(CCC(=O)O)cc2)CC1` (centres undefined), the compound was called inactive.
With `C[C@@H]1CC[C@@]2(OC1)O[C@H]1C[C@H]3[C@@H]4CC[C@H]5C[C@@H](O)CC[C@]5(C)[C@H]4CC(=O)[C@]3(C)[C@H]1[C@@H]2C`, the outcome was inactive.
On the same count and under the same terms, then `C=COCCCCO`, with “inactive”; and `CN(C)c1ccncc1`, with “inactive”; and `Cc1cc(C)c(N)c(Cl)c1`, with “inactive”.
The same measure, in the same setting: then `CC(C)CC(O)Cc1ccccc1` (centres undefined), with “inactive”.
The same measure, in the same setting: then `O=C(O)/C=C(\CC(=O)O)C(=O)O`, with “inactive”; and `COCc1nnc(-c2ccc[n+]([O-])c2)n1-c1c(Cl)c(Cl)cc2[nH]c(=O)c(=O)[nH]c12`, with “inactive”; and `Cc1ccc(N)nc1`, with “inactive”.
